Measurements taken from PubChem BioAssay AID1159580 (chemical genetic matrix, 2015).
Values joined by “and” are separate entries in the source; they are usually repeats but may differ in a detail not shown here. Equal values may be shown once. In all, about 5,500 compounds went through this assay and about 2,000 (36%) were called active. Roughly 18% stayed inconclusive and do not appear here. No stated cut-off is given here; in the data, active means normalized growth mostly below about 0.91 (no sharp cut-off); inconclusive means no clear call, values can overlap the other calls; inactive means mostly above about 0.92. The list shows a part of the results.

Experiment: chemical genetic growth profiling, strain panel (AID 1159580);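 further: tested at 20 µM; growth read once vehicle control cultures reached saturation at 30 °C; 1 = growth at the plate median or of vehicle wells; lower values mean less growth of the strain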
Conditions: S. cerevisiae deletion strains, growth OD

Measured: normalized growth

CC1=C2C(O)C(=O)OC3CC4C(C)(C)C(=O)C=C[C@]4(C)C(CC1)[C@]23C (stereo partly specified)
inactive: locus YAL021C, strain ccr4, hits give low values 1.01 | locus YAL026C, strain drs2, hits give low values 1.02 | locus YAL030W, strain snc1, hits give low values 1.01 | locus YBL061C, strain skt5, hits give low values 1.01 | locus YBR009C, strain hhf1, hits give low values 1 | locus YBR021W, strain FUR4, hits give low values 0.994 | locus YBR023C, strain chs3, hits give low values 1.02 | locus YBR171W, strain sec66, hits give low values 1.01 | locus YBR229C, strain ROT2, hits give low values 1.02 | locus YBR231C, strain swc5, hits give low values 1 | locus YBR279W, strain paf1, hits give low values 1 | locus YCL011C, strain gbp2, hits give low values 1.01 | locus YCL016C, strain dcc1, hits give low values 1.01 | locus YCL029C, strain bik1, hits give low values 1 | locus YCL061C, strain MRC1, hits give low values 1 | locus YCL069W, strain vba3, hits give low values 1 | locus YCR088W, strain abp1, hits give low values 1.01 | locus YDL005C, strain med2, hits give low values 1.02 | locus YDL035C, strain GPR1, hits give low values 1.03 | locus YDL040C, strain nat1, hits give low values 1.01 | locus YDL074C, strain BRE1, hits give low values 1.07 | locus YDL101C, strain DUN1, hits give low values 1.04 | locus YDL134C, strain PPH21, hits give low values 1.04 | locus YDL185W, strain tfp1, hits give low values 1.02 | locus YDL192W, strain arf1, hits give low values 1.02 | locus YDR001C, strain nth1, hits give low values 1 | locus YDR069C, strain doa4, hits give low values 1.02 | locus YDR101C, strain arx1, hits give low values 0.99 | locus YDR137W, strain rgp1, hits give low values 1.12 | locus YDR159W, strain sac3, hits give low values 1.03 | locus YDR162C, strain NBP2, hits give low values 1.04 | locus YDR195W, strain ref2 0.986 | locus YDR297W, strain sur2, hits give low values 1.02 | locus YDR318W, strain mcm21, hits give low values 1.02 | locus YDR334W, strain swr1, hits give low values 1 | locus YDR335W, strain msn5, hits give low values 1 | locus YDR388W, hits give low values 1.02 | locus YDR392W, strain spt3, hits give low values 1.03 | locus YDR502C, strain sam2, hits give low values 1.04 | locus YEL003W, strain gim4, hits give low values 1 | locus YEL037C, strain rad23, hits give low values 1 | locus YEL061C, strain CIN8 (second series), hits give low values 1.01 | locus YER015W, strain faa2, hits give low values 1.01 | locus YER016W, strain bim1, hits give low values 1.02 | locus YER110C, hits give low values 1.02 | locus YER111C, strain swi4, hits give low values 1.02 | locus YER155C, strain BEM2 (second series), hits give low values 1.01 | locus YER155C, strain BEM2, hits give low values 1 | locus YER167W, strain BCK2, hits give low values 1 | locus YFR010W, strain ubp6, hits give low values 1.01 | locus YGL078C, strain dbp3, hits give low values 1.05 | locus YGL086W, strain mad1, hits give low values 1.01 | locus YGL167C, strain pmr1, hits give low values 1.02 | locus YGL173C, strain kem1, hits give low values 1.03 | locus YGL227W, strain vid30, hits give low values 1.01 | locus YGL240W, strain doc1, hits give low values 1 | locus YGL248W, strain PDE1, hits give low values 1.02 | locus YGL253W, strain hxk2, hits give low values 1.02 | locus YGR078C, strain PAC10, hits give low values 1.05 | locus YGR135W, strain pre9, hits give low values 1.07 | locus YGR252W, strain gcn5, hits give low values 1.13 | locus YHR013C, strain ard1, hits give low values 1.04 | locus YHR027C, strain rpn1, hits give low values 1.02 | locus YHR030C, strain SLT2, hits give low values 1.01 and 1.04 | locus YHR079C, strain IRE1 (second series), hits give low values 1.01 | locus YHR079C, strain IRE1, hits give low values 1.02 | locus YHR094C, strain hxt1, hits give low values 1.01 | locus YHR129C, strain ARP1, hits give low values 1.02 | locus YHR142W, strain chs7, hits give low values 1.01 | locus YHR200W, strain rpn10, hits give low values 1.02 | locus YIL066C, strain RNR3, hits give low values 1.02 | locus YIL073C, strain SPO22, hits give low values 1.06 | locus YIL125W, strain kgd1, hits give low values 0.995 | locus YIR030C, strain dcg1, hits give low values 1.02 | locus YJL092W, strain hpr5, hits give low values 1 | locus YJL095W, strain BCK1 (second series), hits give low values 1.01 | locus YJL095W, strain BCK1, hits give low values 1.07 and 1.03 | locus YJL115W, strain asf1, hits give low values 1.01 | locus YJL129C, strain trk1, hits give low values 1.03 | locus YJL134W, strain LCB3, hits give low values 1.01 | locus YJL154C, strain vps35, hits give low values 1.02 | locus YJL164C, strain tpk1, hits give low values 1.01 | locus YJL166W, strain qcr8, hits give low values 1.01 | locus YJL168C, strain set2, hits give low values 1.02 | locus YJL187C, strain SWE1 (second series), hits give low values 1.05 | locus YJL187C, strain SWE1, hits give low values 1.01
